Measurements: PubChem BioAssay (Tox21)
Records with an inconclusive call do not appear. The source made the active and inactive calls. Calls follow the shape of the full dose curve.

Experiment: qHTS assay for small molecule disruptors of the mitochondrial membrane potential - cell viability (AID 720634);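 also: human HepG2 liver cancer cells; nearly all actives have a fitted effect of over 20% in size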
Conditions: HepG2 viability, ATP luminescence (CellTiter-Glo), 1 h; series mostly up to 83.2 µM
Summary of the method: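 ATP-based luminescent viability readout (CellTiter-Glo, 30 min, room temperature) in HepG2 cells multiplexed with the m-MPI membrane potential dye; compound exposure lasted 1 hr at 37 C.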

Compound	outcome
CCCCCCCC/C=C\CCCCCCCC(=O)OCCO	inactive
COc1ccc(CCN(C)CCCN2CCc3cc(OC)c(OC)cc3CC2=O)cc1OC	inactive
CC(C)(C)C1(CCc2ccc(Cl)cc2)CO1 (centres undefined)	inactive
O=C(O)c1ccc(O)cc1O	inactive
COC1CCC=CO1 (centres undefined)	inactive
CCN(CC)CCOC(=O)C(c1ccccc1)c1ccccc1	inactive
Cc1cccc2sc(N)nc12	inactive
CC(=O)OCC(=O)[C@@]1(OC(C)=O)[C@@H](C)C[C@H]2[C@@H]3C[C@H](F)C4=CC(=O)C=C[C@]4(C)[C@@]3(F)[C@@H](O)C[C@@]21C	inactive
COc1ccc(C(=O)NCc2ccc(OCCN(C)C)cc2)cc1OC	inactive
CC[C@@H](CO)NCCN[C@@H](CC)CO	inactive
COc1ccc(N)c([N+](=O)[O-])c1	inactive
Cc1ccc2c(c1[N+](=O)[O-])C(=O)c1ccccc1C2=O	inactive
CC(=O)N[C@@H](Cc1ccc(O)cc1)C(=O)O	inactive
Cc1cn([C@H]2C[C@H](F)[C@@H](CO)O2)c(=O)[nH]c1=O	inactive
C1=CCC2CC=CC2C1 (centres undefined)	inactive
c1ccc(CNc2ncnc3c2ncn3C2CCCCO2)cc1 (centres undefined)	inactive
CCCCCc1ccco1	inactive

Compound	outcome
CCCCC(CC)COS(=O)(=O)O (centres undefined)	inactive
CC1CCCO1 (centres undefined)	inactive
c1ccc(CCCc2ccncc2)cc1	inactive
CC(C)(C(=O)c1cccnc1)c1cccnc1	inactive
SCCc1cnccn1	inactive
O=C1NC(=O)c2cccc3cccc1c23	inactive
CC1CCCC(=O)C1=O (centres undefined)	inactive
CCC1CCC(CCC(=O)O)C1 (centres undefined)	inactive
BrC(Br)C(Br)Br	inactive
O=c1[nH]c2cc(C(F)(F)F)c(N3CCOCC3)cc2n(CP(=O)(O)O)c1=O	inactive
O=C(O)CN1C(=O)c2cccc3cccc(c23)C1=O	inactive
CCCCCC	inactive
O=C(O)c1cccc(C[C@@H]2COc3ccc(OCc4nc5cc(F)ccc5s4)cc3[C@@H]2O)c1	inactive
COC(OC)OC	inactive
O=C(O)CCC(=O)OC[C@@H](NC(=O)C(Cl)Cl)[C@H](O)c1ccc([N+](=O)[O-])cc1	inactive
CC(O)Cn1cnc2c1c(=O)n(C)c(=O)n2C (centres undefined)	inactive
CCCOC(=O)c1c(Cl)c(Cl)c(Cl)c(Cl)c1C(=O)OCCC	inactive
